Screens: PubChem BioAssay, National Center for Advancing Translational Sciences (NCATS)
CCT modulator: modulators of cytosolic chaperonin (CCT/TRiC) activity. actives 0.3% (n = 360,000). purified chaperonin ATPase assay, HTRF ADP detection, 30 min. activity change, % (concentration not given with the values), hits read low; in the data active = activity change below about -30%
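We incubate TRiC, 40 or 20 nM final, with library compounds at 76 uM and 10 uM ATP for 30 min at 37 °C. ADP formed is detected with Transcreener HTRF reagents after 30 min at room temperature.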
G9a inh: blocks human histone lysine methyltransferase G9a | Q96KQ7 | G9a H3K9 monomethylation, AlphaScreen, 2 h | Potency, µM (series often up to 102 µM), without a hit: top-dose activity, negative = inhibition, actives largely listed as inhibitors | actives 8.8% (n = 350,000) | AID 504332; note: potency is the fitted concentration of half-maximal effect; nearly all actives have a fitted effect of over 75% in size
Target sequence (Q96KQ7 913-1193 limits assumed): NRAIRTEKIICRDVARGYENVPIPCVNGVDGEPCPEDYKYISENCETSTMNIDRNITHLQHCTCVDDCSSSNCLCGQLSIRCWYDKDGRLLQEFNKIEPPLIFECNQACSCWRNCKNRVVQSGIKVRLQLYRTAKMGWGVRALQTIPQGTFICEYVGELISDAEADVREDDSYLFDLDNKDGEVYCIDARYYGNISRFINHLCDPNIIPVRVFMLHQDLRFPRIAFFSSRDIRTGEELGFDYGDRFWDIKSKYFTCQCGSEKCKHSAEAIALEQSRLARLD
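Methyltransferase reactions run at room temperature for 2 h (20 nM enzyme, 500 nM biotin-H3K9 peptide, 20 uM SAM) after a 15 min compound preincubation; product detected by AlphaScreen beads and anti-H3K9me1 antibody.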
Sfp inh: blocks B. subtilis Sfp PPTase activity | Biochemical Sfp PPTase activity, qHTS | Q9F4F7 | AID 1490 | Potency, µM, for the others: largest response in the series, negative = inhibition, hits mostly inhibitors | actives 3.5% (n = 310,000);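 note: the enzyme is Sfp with the accession as filed and its product quenches rhodamine fluorescence; potency is the fitted concentration of half-maximal effect; 0% = enzyme reaction without inhibitor and -100% = no enzyme wells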
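Buffer: 50 mM Hepes-Na pH 7.6, 10 mM MgCl2, 0.01% Nonidet P-40, 0.01% BSA. Enzyme 15 nM, pre-exposed to compound 15 min; substrates then added and fluorescence change tracked over 30 min.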
VDR inhibitor: blocks the human vitamin D receptor | P11473 | VDR-SRC2-3 peptide fluorescence polarization, 2 h | Potency, µM, for the others: max response, negative = inhibition, usual class: inhibitors | actives 0.93% (n = 400,000) | AID 504847; note: potency is the fitted concentration of half-maximal effect
Target sequence (P11473 whole entry, looked up): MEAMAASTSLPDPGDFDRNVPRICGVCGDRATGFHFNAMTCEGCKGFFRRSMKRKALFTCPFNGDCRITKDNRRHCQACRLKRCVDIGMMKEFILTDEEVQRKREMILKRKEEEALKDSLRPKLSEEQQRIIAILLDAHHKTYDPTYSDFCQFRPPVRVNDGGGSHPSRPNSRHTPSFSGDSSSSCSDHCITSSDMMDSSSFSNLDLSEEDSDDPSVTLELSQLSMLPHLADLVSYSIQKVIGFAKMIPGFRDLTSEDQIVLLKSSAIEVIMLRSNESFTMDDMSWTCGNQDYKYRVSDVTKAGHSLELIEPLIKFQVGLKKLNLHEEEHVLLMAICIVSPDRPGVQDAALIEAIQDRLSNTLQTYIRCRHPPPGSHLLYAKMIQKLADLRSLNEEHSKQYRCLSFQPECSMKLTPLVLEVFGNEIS
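Reagent solutions, kept cold and dark, are dispensed first; compounds are then pinned in at 23 nl, plates briefly spun, and incubated 2 h at ambient temperature. Inhibition of VDR–SRC2-3 peptide binding is read by fluorescence polarization.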
MmCpn inh: M. maripaludis TRiC chaperonin inhibition; actives 0.031% (n = 330,000); Potency, µM (highest dose often 76.9 µM), without a hit: top-dose activity, negative = inhibition, usual class: inhibitors; purified Mm-Cpn ATPase, ADP Transcreener TR-FRET; note: potency is the fitted concentration of half-maximal effect; nearly all actives have a fitted effect of over 80% in size
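Reaction buffer contained 30 mM Tris pH 7.4, 100 mM KCl, 5 mM MgCl2 and 1 mM DTT. Mm-CPN (25 nM final) hydrolysed 10 uM ATP over 30 min at 37°C; ADP was read by HTRF.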
PLK1 PBD inh: inhibitors of human PLK1 polo-box domain binding; P53350; Plk1 PBD binding of FITC phosphopeptide, fluorescence polarization; Potency, µM, inactives show max response, negative = inhibition, usual class: inhibitors; actives 2.8% (n = 360,000); note: potency is the fitted concentration of half-maximal effect; series mostly up to about 57 µM; nearly all actives have a fitted effect of over 65% in size
* = called active by the depositor; ? = inconclusive; . = no result shown; ! = a repeat was not active; [ ] = another dose, or the depositor's remark. This is a sample that favours compounds with a hit; in the whole collection about 10% have one here. Unless noted, calls come from the whole dose curve; as a rule, active = well fitted curve in the direction sought with a large enough effect; inconclusive = small, poorly fitted or top-dose-only effect, or another doubt; inactive = no such curve, though single readings can be large; an effect the other way counts as inactive or inconclusive. Unless noted, % is set by controls: 0 for no effect and ±100 for the full control effect.

SMILES | CCT modulator | G9a inh | Sfp inh | VDR inhibitor | MmCpn inh | PLK1 PBD inh
Cc1ccc(CNC(=O)c2cnc(N(C)C)nc2)cc1 | . | 19%[59 µM] | . | 3% | . | .
O=C(/C=C/c1ccc(O)cc1)c1ccc(NC2=C(N3CCCCC3)C(=O)c3ccccc3C2=O)cc1 | -1 | 14µM* | ? | ? | -3% | -24%
COc1cc(Cl)c(C)cc1NC(=O)CSc1cc(=O)n(C)c2cc(Cl)ccc12 | . | 5%[59 µM] | . | -2% | . | .
COc1ccc(N2CCN(C(=O)CSc3nc4ccccc4nc3Cc3ccc(Cl)cc3)CC2)cc1 | . | ? | . | -4% | . | .
O=C(O)c1cccc(NC2=C(Cl)C(=O)c3ccccc3C2=O)c1 | -3 | 7.1µM* | 25µM* | ? | -1% | 17µM*
Nc1c(-c2nc(-c3cccs3)no2)nnn1-c1ccccc1Cl | . | 3%[59 µM] | . | 1% | . | .
Cc1ccc(NC2c3ncccc3C(=O)N2c2ccccc2C)cc1C (configuration not stated) | 0 | ? | 45µM* | -3% | -11% | 6.7µM*
Cc1ccc(C(=O)c2sc(Nc3ccccc3)c(C#N)c2N)cc1 | -2 | ? | 3% | 0% | -1% | -9%
CC(=O)c1cccc(NC(=O)CN2C(=S)NC(C)(C)CC2C)c1 (configuration not stated) | -1 | 32µM* | -36% | -9% | 1% | 2%
COc1ccc(OCC(=O)Nc2c(C(=O)N3CCN(c4ccccc4)CC3)oc3ccccc23)cc1 | . | -32%[59 µM] | . | 7% | . | .
COc1ccc(C(=O)Nc2ccc([N+](=O)[O-])cn2)cc1OC | -1 | 11%[59 µM] | 16% | -18% | 1% | 1%
O=c1/c(=C/c2ccc(O)cc2)sc2nc3cc(Br)cnc3n12 | . | 10µM* | ? | . | -1% | .
COC(=O)C1=C(O)/C(=C\c2ccc(CNS(=O)(=O)c3ccccc3)o2)N=C1C | -2 | ? | 50µM* | 2% | -2% | -16%
CC(C)(C)c1ccc(/C([O-])=C(/C(=S)NCc2ccco2)[n+]2ccccc2)cc1 | . | ? | 50µM* | . | 0% | .
O=[N+]([O-])c1cc(Cl)ccc1N1CCCC1 | 2 | 20µM* | -2% | 4% | 0% | -11%
N#Cc1cccc(C(=O)OCC(=O)NC(=O)NC2CCCCC2)c1 | -42* | 1% | . | -9% | 0% | -14%
CC(O)CSc1nc2c(c(=O)[nH]c(=O)n2C)n1Cc1ccccc1Cl (configuration not stated) | -2 | 45µM* | -21% | -15% | -1% | ?
CCc1nnc(NC(=O)CSc2nc3[nH]c(=O)cc(O)c3s2)s1 | 1 | ? | . | -18% | 0% | -26%
OCCCN1CCN(CCCOc2ccccc2-c2ccccc2)CC1 | -3 | -4%[59 µM] | 12% | -20% | 1% | -9%
Cn1nccc1C(=O)Nc1ccc2c(c1)OCO2 | -55* | -2% | 24% | -7% | -2% | -7%
COCCn1c(C)nnc1SCC(=O)NNC(=O)c1ccc(Cl)cc1 | -1 | 50µM* | 7% | -5% | 1% | 3%
C(=N\NC1=NCCN1)/c1ccncc1 | -3 | 40µM* | -3% | -21% | 1% | -5%
CC1CCc2c(sc(NC(=O)COc3ccccc3C(C)(C)C)c2C#N)C1 (configuration not stated) | . | 10µM* | . | ? | . | .
CSc1nc(N(C)NC(=O)c2ccc(Cl)cc2)c2ccccc2n1 | -3 | 6%[59 µM] | 50µM* | -20% | 2% | 3%
COc1cccc(CNC(=O)c2cc(C)nc3c2c(C)nn3-c2ccc(C)cc2)c1 | . | 13%[59 µM] | . | 14% | . | .
SMILES | CCT modulator | G9a inh | Sfp inh | VDR inhibitor | MmCpn inh | PLK1 PBD inh
COc1ccc(N2Cc3cccc(C(=O)NC(C)CCc4ccco4)c3C2=O)cc1 (configuration not stated) | 0 | ? | 45µM* | ? | -5% | ?
NCCN1C(=O)S/C(=C\c2ccc3c(c2)OCO3)C1=O | 0 | 45µM* | -1% | -24% | 1% | -30%
CC(C)CC1NC(=S)N(C2CCCCC2)C1=O (configuration not stated) | -1 | -3% | 10% | -24% | 1% | 3µM*
O=C(Cc1cccs1)Nc1nnc(SCC(=O)N2CCCCC2)s1 | -1 | -32%[12.7 µM] | 18% | -20% | 1% | -14%
CCOC(=O)c1c(NC(=O)c2cc(=O)c3c(C)cc(C)cc3o2)sc2c1CCC2 | . | 8%[59 µM] | . | 6% | . | .
CCOC(=O)CSc1n[nH]c(-c2ccco2)n1 | -2 | 1% | 5% | -26% | 0% | 30µM*
COc1cccc(NC(=O)CN(C)C(=O)c2cc(C)oc2C)c1 | -31* | -6%[12.7 µM] | . | 2% | 0% | -7%
COc1ccc(C2NC(=S)NC(C)=C2C(=O)N2CCOCC2)cc1 (configuration not stated) | -2 | 40µM* | ? | -11% | 1% | -2%
CO/N=C(\Cn1ncc(N2CCCC2)c(Br)c1=O)c1ccc(Cl)cc1 | -1 | ? | 89µM* | -13% | -1% | -11%
O=C(Cn1c2ncccc2c(=O)n1-c1ccccc1)Nc1cccc(C(F)(F)F)c1 | . | 34%[59 µM] | . | -5% | . | .
CC(C)(C)c1ccc(-c2csc(NNC3=NCCCCC3)n2)cc1 | -2 | 13µM* | 50µM* | ? | -1% | ?
Cn1ccc(C(=O)NC(=S)N2CCSCC2)n1 | 0 | 13µM* | 45µM* | -12% | -1% | -20%
CCn1nc(C)c(CCN(C)C(=O)Nc2cc(OC)c(OC)c(OC)c2)c1C | . | 10%[59 µM] | . | 0% | . | .
Cc1cc(C)c2cc(CN(Cc3ccc4c(c3)OCO4)Cc3nnnn3Cc3ccco3)c(=O)[nH]c2c1 | 2 | -8%[12.7 µM] | 14µM* | 14% | -19% | -10%
COc1ccccc1NC(=S)NCCc1c[nH]c2ccccc12 | 1 | -7%[0.501 µM] | -2% | -17% | 2% | 3.4µM*
CCN(C(=O)c1ccc2c(=O)n3c(nc2c1)CCCCC3)c1cc(C)ccc1C | . | 0%[59 µM] | . | 6% | . | .
OCC1OC(c2ccccc2)C=CC1Oc1cc(Cl)cc(Cl)c1 (configuration not stated) | . | . | -3% | . | . | .
CC(=O)Nc1ccc(SC(C)C(=O)NC(N)=O)cc1 (configuration not stated) | -8 | 40µM* | -6% | -20% | 0% | 24µM*
